From PubChem BioAssay AID624100 (ICCB-Longwood Screening Facility, Harvard Medical School, 2012)
The list shows a part of the results. A number with no mark means an inactive call. Activity calls are given as the source filed them.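 The calls were made as follows: active = average inhibition over replicates above about 50%, so the earlier screening hit is confirmed (limit read from the data); inactive = the rest, counted as false positives.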

Each molecule was assayed against Ubiquitin carboxyl-terminal hydrolase isozyme L5 (Homo sapiens) (UniProt Q9Y5K5) (assay: retest of human UCH37 deubiquitinase inhibitors, confirmation, biochemical, Ub-AMC cleavage rate, fluorescence (AID 624100;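 also: based on cleavage rate fitted by regression over a 30 min kinetic read; 0% = proteasome plus Ub-AMC and 100% = Ub-AMC without proteasome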)). Conditions: Proteasome-bound UCH37, Ub-AMC cleavage fluorescence; at 20 µM; hits give high values.
Sequence of Ubiquitin carboxyl-terminal hydrolase isozyme L5 (Homo sapiens) (Q9Y5K5 whole entry, looked up): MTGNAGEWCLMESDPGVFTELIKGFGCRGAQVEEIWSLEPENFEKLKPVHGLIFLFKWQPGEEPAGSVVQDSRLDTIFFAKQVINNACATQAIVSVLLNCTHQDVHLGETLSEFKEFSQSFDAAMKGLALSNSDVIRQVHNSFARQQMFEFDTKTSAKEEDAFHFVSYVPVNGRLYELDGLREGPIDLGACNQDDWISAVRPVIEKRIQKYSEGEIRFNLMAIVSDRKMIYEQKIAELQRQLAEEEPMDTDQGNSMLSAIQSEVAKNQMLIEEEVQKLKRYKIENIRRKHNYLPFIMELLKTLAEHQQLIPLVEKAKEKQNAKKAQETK

SMILES | inhibition
COc1ccc(S(=O)(=O)/N=C2\C=C(NS(=O)(=O)c3ccccc3)C(=O)c3ccccc32)cc1 | 83.7% (active)
O=C(/C=C/c1ccccc1)c1ccoc1 | 8.47%
O=c1ccc2c(-c3ccccc3S(=O)(=O)O)c3ccc(O)c(O)c3oc-2c1O | 36.2%
COC1=C(N2CCOCC2)C(=O)c2ccccc2C1=O | 12.6%
Cc1[nH][nH]c(=O)c1C(c1ccc(-c2ccc(Cl)cc2)o1)c1c(C)[nH][nH]c1=O | 6.33%
CCN(CC)CCCC(C)n1c2nc(=O)[nH]c(=O)c-2nc2cc(Cl)ccc21 (stereo not given) | 85.1% (active)
CC(=O)N1C(=O)/C(=C2\SC(=S)N(NC(=O)c3ccc(O)cc3)C2=O)c2ccccc21 | 63.5% (active)
CC(C)NC(=O)/C(C#N)=C\c1ccc(N(C)C)c(Br)c1 | 9.32%
CC(OC(=O)c1c(F)cccc1F)C(=O)NCCC1=CCCCC1 (stereo not given) | 32.7%
O=C(O)C(c1ccccc1)N1C(=O)/C(=C\c2ccc(-c3cccc(Cl)c3)o2)SC1=S (stereo not given) | 67.4% (active)
CC(C)CC[n+]1ccn(C2=C([O-])c3ccccc3C(=O)/C2=N\S(=O)(=O)c2ccccc2)c1 | 29.9%
COCCN1C=C2C(=O)C(C)(OC(=O)C3CCCC3)C(=O)C=C2C=C1c1ccsc1 (stereo not given) | 24.9%
Cc1ccc(Nc2cc(C)nc3c(C)ccc([N+](=O)[O-])c23)cc1 | 0.827%
CCCCCCCCn1c2c(c(=N)c3c1CCC3)CCCC2 | 42.2%
Cn1ccc(=Nc2ccc(NC(=O)c3ccc(N=c4ccn(C)c5ccc([N+](=O)[O-])cc45)cc3)cc2)cc1 | 71.3% (active)
